“And” between values parts separate entries of the source, which are not always exact repeats. Equal values may be shown once. Results filed as inconclusive are left out. Entries that show only a call come without a potency. Unmarked numbers belong to inactive results. The source made the active and inactive calls. The call rests on the fitted dose curve; in most records, active means well fitted curve in the direction sought with a large enough effect in the repeat runs; inconclusive means weak or mixed curves; inactive means no such curve, though single readings can be large; an effect the other way counts as inactive or inconclusive.
Assays:
[1] = qHTS assay to identify small molecule agonists of the RXR signaling pathway - cell viability counter screen (AID 1159529); further: nearly all actives have a fitted effect of over 50% in size; further: potency means the concentration at half of the fitted maximal effect
In short: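 Cell viability is measured by CellTiter-Glo luminescence, 30 min at room temperature, in wells already read for beta-lactamase. Engineered HEK 293T cells (RXR-alpha-UAS-bla) are dosed 16 hr at 37 C. Tetraoctyl ammonium bromide serves as positive control.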

[2] = qHTS assay to identify small molecule antagonists of the retinoic acid receptor (RAR) signaling pathway (AID 1159552; further: nearly all actives have a fitted effect of over 50% in size; further: potency means the concentration at half of the fitted maximal effect)
In short: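 Quantitative HTS in C3RL4 RARE-luciferase reporter cells. Compounds were added with 1 uM (final) retinol; luminescence was read after 6 hr.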

[3] = qHTS assay to identify small molecule agonists of the retinoic acid receptor (RAR) signaling pathway (AID 1159553); conditions: C3RL4 RARE luciferase reporter, agonist, 6 h; activation: at 73.3 µM (top of the series) unless noted
In short: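 C3RL4 cells carrying a RARE luciferase reporter were plated overnight at 37 C, then exposed to compounds in DMSO for 6 hr at 37 C and 5% CO2. Luminescence was read 30 min after luciferase reagent addition at room temperature.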

[4] = qHTS assay to identify small molecule antagonists of the retinoid acid receptor (RAR) signaling pathway - cell viability counter screen (AID 1159551); further: nearly all actives have a fitted effect of over 35% in size
In short: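 C3RL4 cells were seeded overnight at 37 C, then treated with compounds plus 1 uM (final) retinol for 6 h at 37 C. Viability was read as ATP by CellTiter-Glo luminescence after 30 min at room temperature.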

[5] = qHTS assay to identify small molecule antagonists of the estrogen related receptor (ERR) signaling pathway - cell viability counter screen (AID 1224818);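 further: viability measured after 17.5 h of compound exposure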
In short: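 ERR reporter cells plated 6 h at 37 C/5% CO2, then compounds in DMSO pin-transferred and incubated 17.5 h at 37 C. Viability read as CellTiter-Fluor fluorescence after 30 min at 37 C.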

[6] = qHTS assay to identify small molecule antagonists of the estrogen related receptor (ERR) signaling pathway (AID 1224819; further: potency means the concentration at half of the fitted maximal effect; nearly all actives have a fitted effect of over 50% in size)
In short: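 ERR reporter cells were plated at 2,000 cells/well and left 6 h at 37 C/5% CO2 before pin-tool transfer of compounds in DMSO. After 18 h at 37 C, One-Glo was added and luminescence was read 30 min later at room temperature.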

[7] = qHTS assay to identify small molecule agonists of the estrogen related receptor (ERR) signaling pathway (AID 1224820)
In short: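 ERR reporter cell line (from NTP), 2,000 cells/well, incubated 6 h before compound addition, then 18 h at 37 C. Luminescence measured 30 min after One-Glo reagent at room temperature.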

[8] = qHTS assay to identify small molecule agonists of the estrogen related receptor signaling pathway with the pleiotropic PPARgamma coactivator (PGC) (AID 1224823)
In short: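 PGC/ERR reporter cells seeded 6 h, then exposed to compounds (23 nL in DMSO) for 18 h at 37 C. One-Glo luciferase luminescence read after 30 min at room temperature.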

CCN1C(=O)c2ccccc2C1Nc1ccc(OCCN2CCCCC2)cc1 (centres undefined)
Potency [1]: inactive
Potency [2]: inactive
Potency [3]: inactive

CCOc1ccc2ccccc2c1C(=O)N[C@@H]1C(=O)N2[C@@H]1SC(C)(C)[C@@H]2C(=O)O
Potency [1]: inactive
Potency [4]: inactive
Potency [3]: inactive

COc1cc2nc(N3CCN(C(=O)c4ccco4)CC3)nc(N)c2cc1OC
activity change, negative = cytotoxicity [4]: -9.47% [at 19 µM]

CC(=O)[C@H]1CC[C@H]2[C@@H]3CCC4=CC(=O)CC[C@]4(C)[C@H]3CC[C@]12C
Potency [1]: 38.7 µM (active) and 43.6 µM (active)
Potency [2]: 48.3 µM (active) and 30.6 µM (active)
outcome [5]: inactive
Potency [6]: 11.9 µM (active)
outcome [7]: inactive
outcome [8]: inactive

CCCc1ccc(OCC(=O)N2CCN(C(=O)COc3ccc(CCC)cc3OC)CC2)c(OC)c1
Potency [4]: inactive
Potency [2]: inactive

CC(C)=CCC1=C(O)c2ccccc2C(=O)C1=O
Potency [4]: inactive
Potency [2]: inactive
Potency [3]: inactive

O=c1[nH]c2ccccc2n1CCCN1CCN(C(c2ccccc2)c2ccccc2)CC1
Potency [4]: inactive

— PubChem BioAssay (Tox21)
